Drawing on PubChem BioAssay AID1986 (Sanford-Burnham Center for Chemical Genomics, 2009), this text covers inhibition for 24 compounds.

Broadly, the inhibition is the change of the read-out against control, counted positive when it falls.

Screen size: about 290,000 compounds; about 890 (0.31%) were called active. No stated cut-off is given here; in the data, active means inhibition mostly above about 52% (no sharp cut-off); inactive means mostly below about 76%. Many of the other results were omitted from the sample, so actives are more common in it than they were.

The nature of this assay: cell-free HIV fusion peptide-binding blockers – biochemical, uHTS, fluorescence dequenching, primary screen (AID 1986). The conditions noted are these: 30 min, stronger effect = higher value.
[1] abbreviates: measured here: repeat confirmation average inhibition, at 18.6 µM.

Regarding `O=C(CSc1nnc(SCc2ccccc2)s1)N/N=C/C=C\c1ccco1`, the inhibition (at 20 µM) is 51.3% (active). As to `Cc1ccc(NC(=O)CN2C(=O)S/C(=C/c3ccc(-c4cc(C(=O)O)ccc4C)o3)C2=O)cc1C`, the inhibition was 63.2% (inactive) (at 20 µM) and 35.6% under setting [1]. For the compound `O=C(NC1CC1)C1CCN(C2CCN(C(=O)c3c(F)cccc3Cl)CC2)CC1`, the inhibition (at 20 µM) was 3.8% (inactive). As for `COc1ccc2cc(C#N)c(N3CCOCC3)nc2c1`, under “at 20 µM”, the inhibition was 2.4% (inactive). Regarding `C[C@H](NC(=O)C1CCN(S(=O)(=O)c2ccccc2)CC1)C(=O)NCc1cccc(Cl)c1`, the inhibition (at 20 µM) is -1.4% (inactive).

Take `NC(=S)Nc1cc2ccccc2c2ccccc12`: where the note is “at 20 µM”, the inhibition was -2.7% (inactive). For the compound `CCOC(=O)c1sc(=S)n(C)c1NC(=O)c1cccc(Br)c1`, the inhibition (at 20 µM) was -0.1% (inactive). Still for that read-out and setting: with `O=C(N/N=C/c1ccccc1C(=O)O)c1cc(-c2ccc3c4c(cccc24)CC3)n[nH]1` the figure was 69.6% (active). In the case of `COc1cc(/C=C2/C(=N)N3C(SC)=NSC3=NC2=O)ccc1OC(=O)c1ccco1`, the inhibition is, setting by setting: (at 20 µM) 59.5% (inactive); under setting [1], 17.2%.

On to `O=C1CN(/N=C/c2ccc([N+](=O)[O-])o2)C(=O)N1`, for which the inhibition (at 20 µM) was 146% (inactive). Same read-out and setting: with `CCC12CN3CCN(CC(C3)/C1=N\NC(=O)c1ccc(F)cc1)C2` the figure was 0.1% (inactive); with `Cc1cc(/C=C2/C(=O)N(C)C(=S)N2C)ccc1N1CCCC1`, 54.2% (active); with `COC(=O)c1cccc(NC(=O)/C=C/c2ccc([N+](=O)[O-])cc2)c1`, 0.8% (inactive).

On to `CCCC1=NN2C(=N)/C(=C\c3ccc(SCc4ccco4)o3)C(=O)N=C2S1`, for which, where the note is “at 20 µM”, the inhibition is -0.5% (inactive).

Regarding `Cc1ccc(CNc2ccc3c(c2)OCO3)c(C)c1`, for the setting “at 20 µM”, the inhibition is 52.3% (active). On to `Cc1cccc(C(=O)N/C(=C/c2ccco2)C(=O)N2CCCCCC2)c1`, for which the inhibition (at 20 µM) was 0% (inactive). With `C(=C\c1ccccc1)/CNn1cnnc1`, the inhibition (at 20 µM) is -2.1% (inactive). The same measure, in the same setting: as for `COc1ccc(C2/C(=C(/O)c3ccc(F)cc3)C(=O)C(=O)N2c2ccccn2)cc1OC` (stereo unspecified), the figure is 0.2% (inactive).

`Cc1c(NC(=O)c2ccc3c(c2)C(=O)N(Cc2ccco2)C3=O)cccc1C(=O)O`: under “at 20 µM”, the inhibition is 6.1% (inactive). Same read-out and setting: as for `COc1ccccc1-c1nnc(SCC(=O)N2CCC(C)CC2)o1`, the figure is -1.2% (inactive); as for `Cc1ccc(NC(=O)CN2C(=O)S/C(=C/c3ccc(-c4cccc(C(=O)O)c4)o3)C2=O)cc1`, 79.5% (active). Consider `CN(C)/N=C/c1c(O)ccc2ccccc12`, for which, for the setting “at 20 µM”, the inhibition was -5.1% (inactive).

Regarding `Cc1cc[n+](-c2[nH]c(=O)sc2/C=N/N=C(\[O-])c2ccccc2)cc1`, the inhibition (at 20 µM) was 10.5% (inactive). Still for that read-out and setting: with `COc1cccc(OC)c1C(=O)Oc1ccc2c(c1)O/C(=C\c1ccncc1)C2=O` the figure was 3.9% (inactive).
